Holding throughout (test): DAPPL (digital affinity profiling via proximity ligation, sequencing); 10 mM Tris-HCl pH 7.5, 50 mM NaCl, 1 mM DTT, 4% glycerol, room temperature, 30 min; GST-TFs on glutathione beads, 16-mer random dsDNA library, 0.1% formaldehyde crosslink after washing; high values mean tight binding
Holding throughout (conditions): protein: recombinant; tags: N-terminal GST; dsDNA, one strand shown

The target of one test is T1, ERG (Homo sapiens, UniProt P11308 1-479).
T1 sequence: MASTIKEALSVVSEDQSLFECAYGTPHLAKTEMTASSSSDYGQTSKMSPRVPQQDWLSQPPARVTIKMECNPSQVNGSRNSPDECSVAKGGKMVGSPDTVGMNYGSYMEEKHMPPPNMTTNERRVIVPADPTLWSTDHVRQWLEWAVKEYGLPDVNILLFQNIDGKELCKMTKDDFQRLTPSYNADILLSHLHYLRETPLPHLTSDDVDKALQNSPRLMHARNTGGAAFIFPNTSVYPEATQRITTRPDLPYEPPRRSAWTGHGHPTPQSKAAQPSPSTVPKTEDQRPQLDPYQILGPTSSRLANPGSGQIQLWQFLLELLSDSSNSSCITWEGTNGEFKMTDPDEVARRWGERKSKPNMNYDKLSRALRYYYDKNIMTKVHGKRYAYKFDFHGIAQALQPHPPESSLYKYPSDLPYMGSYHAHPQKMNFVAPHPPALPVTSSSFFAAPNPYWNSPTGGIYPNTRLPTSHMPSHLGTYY
The gist of the method: (§1)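 The binding signal reported is, for every hexamer, its read frequency for a factor over its read frequency for the tag-only sample. Reads came from pools of yeast-expressed, GST-fused human transcription factors on glutathione beads, barcoded with DNA and mixed with that sample, which were incubated with 200 nmole of a random double-stranded 16-mer DNA library in Tris/NaCl/DTT/glycerol buffer at room temperature for 30 min. After washing, the pools were crosslinked with 0.1% formaldehyde, proximity-ligated with BsaI/T4 ligase for 1 h at 37 °C, PCR-amplified and sequenced on an Illumina NextSeq500.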

The target of a further test is ELF1 (Homo sapiens, UniProt P32519 1-619). The gist of the method: as §1
For a further test, the target named is T2, EHF (Homo sapiens, UniProt Q9NZC4 1-300).
T2 sequence: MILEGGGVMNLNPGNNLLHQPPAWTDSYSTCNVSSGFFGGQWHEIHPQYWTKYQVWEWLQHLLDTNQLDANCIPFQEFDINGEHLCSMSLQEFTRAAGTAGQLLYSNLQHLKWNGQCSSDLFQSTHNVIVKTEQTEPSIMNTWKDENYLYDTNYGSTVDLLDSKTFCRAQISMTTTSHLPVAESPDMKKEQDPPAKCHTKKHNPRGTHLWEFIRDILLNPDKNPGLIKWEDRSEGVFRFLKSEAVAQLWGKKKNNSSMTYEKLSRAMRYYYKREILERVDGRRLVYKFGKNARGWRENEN
The essentials: as §1

The next test addresses ETV5 (Homo sapiens, UniProt P41161 1-510). The gist of the method: as §1
A further test deals with T3, ELK4 (Homo sapiens, UniProt P28324-2 1-405).
T3 sequence: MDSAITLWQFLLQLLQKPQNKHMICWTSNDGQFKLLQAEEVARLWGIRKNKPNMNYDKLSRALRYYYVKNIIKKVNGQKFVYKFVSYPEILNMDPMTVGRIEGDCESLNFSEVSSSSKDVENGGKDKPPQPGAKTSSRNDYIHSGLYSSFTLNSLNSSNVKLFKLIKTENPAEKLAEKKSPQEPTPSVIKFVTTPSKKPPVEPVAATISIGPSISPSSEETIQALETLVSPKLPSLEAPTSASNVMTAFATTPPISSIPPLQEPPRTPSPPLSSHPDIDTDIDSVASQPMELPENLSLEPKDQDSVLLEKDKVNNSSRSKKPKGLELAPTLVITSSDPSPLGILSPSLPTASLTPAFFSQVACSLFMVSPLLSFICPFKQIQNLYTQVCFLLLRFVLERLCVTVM
The essentials: as §1

The next test deals with ETV1 (Homo sapiens, UniProt P50549 1-477). The essentials: as §1
The target of a further test is T4, ERF (Homo sapiens, UniProt P50548 1-548).
T4 sequence: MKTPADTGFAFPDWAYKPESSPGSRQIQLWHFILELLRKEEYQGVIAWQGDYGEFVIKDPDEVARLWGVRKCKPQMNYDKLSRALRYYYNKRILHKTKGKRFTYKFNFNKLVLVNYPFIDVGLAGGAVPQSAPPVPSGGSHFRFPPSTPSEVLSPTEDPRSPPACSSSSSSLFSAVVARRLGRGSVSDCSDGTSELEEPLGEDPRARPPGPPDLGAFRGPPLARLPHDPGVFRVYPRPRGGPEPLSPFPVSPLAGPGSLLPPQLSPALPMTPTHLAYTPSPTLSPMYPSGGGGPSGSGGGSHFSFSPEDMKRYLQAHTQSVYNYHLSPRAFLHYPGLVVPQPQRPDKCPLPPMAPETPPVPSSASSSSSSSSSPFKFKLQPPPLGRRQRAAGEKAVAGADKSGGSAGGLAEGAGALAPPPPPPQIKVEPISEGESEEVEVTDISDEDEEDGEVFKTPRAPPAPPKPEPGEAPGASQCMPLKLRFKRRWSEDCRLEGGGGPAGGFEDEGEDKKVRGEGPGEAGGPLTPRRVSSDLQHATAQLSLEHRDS
The essentials: as §1

In the next test the target is T5, ETV3L (Homo sapiens, UniProt Q6ZN32 1-361).
T5 sequence: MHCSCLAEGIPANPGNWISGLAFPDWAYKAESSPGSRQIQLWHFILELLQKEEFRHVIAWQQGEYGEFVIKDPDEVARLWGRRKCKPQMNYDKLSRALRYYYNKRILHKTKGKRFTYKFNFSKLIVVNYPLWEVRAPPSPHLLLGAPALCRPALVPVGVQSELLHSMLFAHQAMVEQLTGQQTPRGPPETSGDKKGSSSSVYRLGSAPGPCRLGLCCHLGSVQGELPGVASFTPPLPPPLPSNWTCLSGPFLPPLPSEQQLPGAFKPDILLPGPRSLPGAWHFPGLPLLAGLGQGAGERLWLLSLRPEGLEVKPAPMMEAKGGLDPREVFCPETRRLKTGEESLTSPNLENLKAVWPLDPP
The gist of the method: as §1

The target in the next test is T6, ETS2 (Homo sapiens, UniProt P15036 1-469).
T6 sequence: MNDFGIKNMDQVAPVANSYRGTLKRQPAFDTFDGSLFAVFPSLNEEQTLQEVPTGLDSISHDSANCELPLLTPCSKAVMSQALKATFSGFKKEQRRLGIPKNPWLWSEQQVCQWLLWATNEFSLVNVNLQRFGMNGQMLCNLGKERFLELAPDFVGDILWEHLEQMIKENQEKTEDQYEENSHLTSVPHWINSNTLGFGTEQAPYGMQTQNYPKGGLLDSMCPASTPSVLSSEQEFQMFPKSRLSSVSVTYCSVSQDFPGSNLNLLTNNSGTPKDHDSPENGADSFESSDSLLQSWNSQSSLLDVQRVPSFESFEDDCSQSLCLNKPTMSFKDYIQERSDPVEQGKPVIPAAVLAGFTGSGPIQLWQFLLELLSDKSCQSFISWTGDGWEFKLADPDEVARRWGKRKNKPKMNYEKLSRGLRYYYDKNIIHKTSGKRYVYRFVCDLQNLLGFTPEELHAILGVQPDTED
The essentials:
as §1

The next test concerns the target T7, SPDEF (Homo sapiens, UniProt O95238 1-335).
T7 sequence: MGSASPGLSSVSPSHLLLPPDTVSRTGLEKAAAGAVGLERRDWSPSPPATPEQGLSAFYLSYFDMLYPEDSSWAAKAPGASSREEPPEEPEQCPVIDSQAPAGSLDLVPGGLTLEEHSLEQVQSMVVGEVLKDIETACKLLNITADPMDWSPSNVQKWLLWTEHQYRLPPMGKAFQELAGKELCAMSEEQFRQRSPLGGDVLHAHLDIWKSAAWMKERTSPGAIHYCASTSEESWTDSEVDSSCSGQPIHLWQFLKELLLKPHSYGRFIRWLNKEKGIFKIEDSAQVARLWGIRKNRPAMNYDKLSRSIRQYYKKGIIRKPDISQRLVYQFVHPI
The essentials:
as §1

A further test concerns the target T8, ETV7 (Homo sapiens, UniProt Q9Y603 1-341).
T8 sequence: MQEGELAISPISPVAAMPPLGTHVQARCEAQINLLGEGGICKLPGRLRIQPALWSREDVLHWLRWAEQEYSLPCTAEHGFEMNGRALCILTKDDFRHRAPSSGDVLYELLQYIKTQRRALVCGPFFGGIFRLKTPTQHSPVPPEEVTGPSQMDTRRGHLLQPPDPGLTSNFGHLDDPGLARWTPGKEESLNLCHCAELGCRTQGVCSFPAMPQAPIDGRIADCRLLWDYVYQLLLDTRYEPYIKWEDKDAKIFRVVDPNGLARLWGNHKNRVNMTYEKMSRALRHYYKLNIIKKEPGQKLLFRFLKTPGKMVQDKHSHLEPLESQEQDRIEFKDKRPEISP
The essentials: as §1

The target in the next test is ETV6 (Homo sapiens, UniProt P41212 1-452). The gist of the method: as §1
A further test addresses T9, GABPA (Homo sapiens, UniProt Q06546 1-454).
T9 sequence: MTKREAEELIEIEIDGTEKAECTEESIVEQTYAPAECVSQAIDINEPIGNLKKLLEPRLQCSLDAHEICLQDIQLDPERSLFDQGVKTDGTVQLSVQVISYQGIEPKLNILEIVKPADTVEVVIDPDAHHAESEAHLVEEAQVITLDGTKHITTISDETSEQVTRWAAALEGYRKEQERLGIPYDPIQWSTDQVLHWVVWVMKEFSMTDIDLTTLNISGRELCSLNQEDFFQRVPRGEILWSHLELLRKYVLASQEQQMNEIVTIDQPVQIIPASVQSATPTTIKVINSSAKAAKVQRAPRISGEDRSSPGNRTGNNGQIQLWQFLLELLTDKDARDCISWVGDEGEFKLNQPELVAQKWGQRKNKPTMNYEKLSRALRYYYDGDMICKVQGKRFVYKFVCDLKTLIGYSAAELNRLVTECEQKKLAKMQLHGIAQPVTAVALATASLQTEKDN
The gist of the method: as §1

The target of a further test is SPIB (Homo sapiens, UniProt Q01892 1-262). The gist of the method:
as §1

Another test has as its target ELF4 (Homo sapiens, UniProt Q99607 1-663). The essentials: as §1
The next test deals with T10, ETV2 (Homo sapiens, UniProt O00321 1-342).
T10 sequence: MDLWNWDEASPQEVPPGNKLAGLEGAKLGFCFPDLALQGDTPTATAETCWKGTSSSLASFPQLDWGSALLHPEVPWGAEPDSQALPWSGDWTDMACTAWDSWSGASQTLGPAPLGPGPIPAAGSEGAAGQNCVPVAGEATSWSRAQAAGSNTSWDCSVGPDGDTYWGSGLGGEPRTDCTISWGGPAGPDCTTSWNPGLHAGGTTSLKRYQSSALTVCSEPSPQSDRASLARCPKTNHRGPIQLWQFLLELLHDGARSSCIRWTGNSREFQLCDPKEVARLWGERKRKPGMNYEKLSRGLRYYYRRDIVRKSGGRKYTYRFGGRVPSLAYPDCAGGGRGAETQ
The gist of the method:
as §1

ETV1, sequence (P50549 whole entry): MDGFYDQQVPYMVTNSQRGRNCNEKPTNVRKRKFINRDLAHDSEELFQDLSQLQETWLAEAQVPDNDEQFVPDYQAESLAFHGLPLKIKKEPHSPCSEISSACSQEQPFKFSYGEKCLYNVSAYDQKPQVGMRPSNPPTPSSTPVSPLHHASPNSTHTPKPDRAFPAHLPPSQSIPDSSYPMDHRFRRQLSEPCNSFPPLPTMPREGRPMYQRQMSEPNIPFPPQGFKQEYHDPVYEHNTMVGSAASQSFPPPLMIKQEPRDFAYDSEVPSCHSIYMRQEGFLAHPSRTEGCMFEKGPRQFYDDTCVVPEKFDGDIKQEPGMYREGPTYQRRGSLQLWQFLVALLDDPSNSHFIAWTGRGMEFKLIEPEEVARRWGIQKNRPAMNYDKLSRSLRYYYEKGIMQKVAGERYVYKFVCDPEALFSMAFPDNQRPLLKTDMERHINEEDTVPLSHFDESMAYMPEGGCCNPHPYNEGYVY
ELF1, sequence (P32519 whole entry): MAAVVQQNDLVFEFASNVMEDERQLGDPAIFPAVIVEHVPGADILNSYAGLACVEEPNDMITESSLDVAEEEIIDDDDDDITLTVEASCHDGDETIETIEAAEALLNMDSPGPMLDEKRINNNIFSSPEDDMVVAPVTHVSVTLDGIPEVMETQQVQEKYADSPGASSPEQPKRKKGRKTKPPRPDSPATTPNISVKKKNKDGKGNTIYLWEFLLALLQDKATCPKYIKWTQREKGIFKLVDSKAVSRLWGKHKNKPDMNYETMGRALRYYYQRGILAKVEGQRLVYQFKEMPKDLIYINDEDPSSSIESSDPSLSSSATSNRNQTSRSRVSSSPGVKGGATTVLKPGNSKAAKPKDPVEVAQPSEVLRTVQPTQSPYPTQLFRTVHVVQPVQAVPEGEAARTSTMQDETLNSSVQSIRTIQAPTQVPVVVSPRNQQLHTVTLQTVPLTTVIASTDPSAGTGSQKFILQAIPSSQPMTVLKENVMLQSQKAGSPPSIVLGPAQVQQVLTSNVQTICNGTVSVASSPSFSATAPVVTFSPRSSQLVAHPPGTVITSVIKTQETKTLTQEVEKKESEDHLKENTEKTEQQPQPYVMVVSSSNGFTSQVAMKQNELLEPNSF
ETV5, sequence (P41161 whole entry): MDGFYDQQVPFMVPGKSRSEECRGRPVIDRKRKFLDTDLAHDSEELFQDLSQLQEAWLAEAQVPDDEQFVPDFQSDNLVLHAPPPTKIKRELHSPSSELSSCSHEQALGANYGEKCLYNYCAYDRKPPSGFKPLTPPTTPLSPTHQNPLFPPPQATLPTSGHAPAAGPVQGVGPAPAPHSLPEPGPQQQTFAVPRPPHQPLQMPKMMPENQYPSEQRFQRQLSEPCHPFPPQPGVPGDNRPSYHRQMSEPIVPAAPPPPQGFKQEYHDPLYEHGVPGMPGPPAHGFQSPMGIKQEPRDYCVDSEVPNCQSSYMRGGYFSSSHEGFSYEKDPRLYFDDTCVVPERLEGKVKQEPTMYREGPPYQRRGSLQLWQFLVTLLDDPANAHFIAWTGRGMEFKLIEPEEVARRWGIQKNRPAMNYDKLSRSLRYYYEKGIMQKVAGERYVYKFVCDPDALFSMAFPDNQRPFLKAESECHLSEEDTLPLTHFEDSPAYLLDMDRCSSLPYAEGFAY
SPIB, sequence (Q01892 whole entry): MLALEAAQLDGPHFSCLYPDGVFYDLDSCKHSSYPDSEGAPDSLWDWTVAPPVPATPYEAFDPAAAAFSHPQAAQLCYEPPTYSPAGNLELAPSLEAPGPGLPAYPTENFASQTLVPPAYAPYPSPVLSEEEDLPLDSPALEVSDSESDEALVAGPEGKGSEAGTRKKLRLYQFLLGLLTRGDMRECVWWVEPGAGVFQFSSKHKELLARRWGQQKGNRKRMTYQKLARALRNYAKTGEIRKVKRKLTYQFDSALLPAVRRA
ELF4, sequence (Q99607 whole entry): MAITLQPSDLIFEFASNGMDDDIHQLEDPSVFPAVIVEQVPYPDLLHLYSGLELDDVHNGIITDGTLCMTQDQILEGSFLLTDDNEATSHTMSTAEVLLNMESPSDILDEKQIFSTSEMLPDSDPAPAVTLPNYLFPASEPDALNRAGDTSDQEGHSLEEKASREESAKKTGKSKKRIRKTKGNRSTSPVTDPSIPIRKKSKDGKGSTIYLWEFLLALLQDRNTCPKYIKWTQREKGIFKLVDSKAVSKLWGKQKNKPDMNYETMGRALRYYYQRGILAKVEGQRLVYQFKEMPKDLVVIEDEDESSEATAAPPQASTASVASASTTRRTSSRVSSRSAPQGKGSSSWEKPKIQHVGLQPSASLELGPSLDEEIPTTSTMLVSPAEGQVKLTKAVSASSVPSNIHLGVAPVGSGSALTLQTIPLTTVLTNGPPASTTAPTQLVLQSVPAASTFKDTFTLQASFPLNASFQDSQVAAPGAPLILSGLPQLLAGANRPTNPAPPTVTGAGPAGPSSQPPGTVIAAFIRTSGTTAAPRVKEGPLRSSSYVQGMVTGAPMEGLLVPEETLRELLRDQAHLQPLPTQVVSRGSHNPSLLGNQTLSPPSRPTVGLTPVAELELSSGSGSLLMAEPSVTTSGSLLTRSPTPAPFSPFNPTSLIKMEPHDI
ETV6, sequence (P41212 whole entry): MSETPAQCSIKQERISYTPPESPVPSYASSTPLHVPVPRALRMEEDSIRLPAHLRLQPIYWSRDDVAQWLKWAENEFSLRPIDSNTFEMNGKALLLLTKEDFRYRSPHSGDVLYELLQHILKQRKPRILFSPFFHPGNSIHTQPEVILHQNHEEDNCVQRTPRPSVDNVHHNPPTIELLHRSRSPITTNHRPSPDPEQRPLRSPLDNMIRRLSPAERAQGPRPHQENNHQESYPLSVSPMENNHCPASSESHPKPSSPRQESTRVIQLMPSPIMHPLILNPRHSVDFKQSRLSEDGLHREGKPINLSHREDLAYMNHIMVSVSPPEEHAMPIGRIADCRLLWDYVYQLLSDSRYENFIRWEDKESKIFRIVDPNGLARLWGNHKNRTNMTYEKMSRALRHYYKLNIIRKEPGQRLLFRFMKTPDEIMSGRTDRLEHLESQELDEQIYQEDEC

Take TCACGG: the binding signal with ERG is 1.02 fold enrichment (6-mer frequency, TF over GST control); with ELF1, 1.06 fold enrichment (6-mer frequency, TF over GST control); with EHF, 1.08 fold enrichment (6-mer frequency, TF over GST control); with ETV5, 1.04 fold enrichment (6-mer frequency, TF over GST control); with ELK4, 1.02 fold enrichment (6-mer frequency, TF over GST control); in the test with ETV1, 1.09 fold enrichment (6-mer frequency, TF over GST control). Moreover, the binding signal was 1.06 fold enrichment (6-mer frequency, TF over GST control) with ERF; 1.02 fold enrichment (6-mer frequency, TF over GST control) with ETV3L; 1.04 fold enrichment (6-mer frequency, TF over GST control) in the test with ETS2; 1.1 fold enrichment (6-mer frequency, TF over GST control) with SPDEF; 1.04 fold enrichment (6-mer frequency, TF over GST control) with ETV7; 1.05 fold enrichment (6-mer frequency, TF over GST control) with ETV6.

As to AGAAAA, the binding signal with GABPA is 1.03 fold enrichment (6-mer frequency, TF over GST control); with ERG, 1.02 fold enrichment (6-mer frequency, TF over GST control); in the test with ELF1 it was 1.02 fold enrichment (6-mer frequency, TF over GST control); with EHF, 1.02 fold enrichment (6-mer frequency, TF over GST control); with SPIB, 1.08 fold enrichment (6-mer frequency, TF over GST control); with ETV5 it was 1.02 fold enrichment (6-mer frequency, TF over GST control). Further, the binding signal was 1.04 fold enrichment (6-mer frequency, TF over GST control) with ELF4; 1.1 fold enrichment (6-mer frequency, TF over GST control) with ETV2; 1.05 fold enrichment (6-mer frequency, TF over GST control) in the test with ETV1; 1 fold enrichment (6-mer frequency, TF over GST control) with ETV3L; 1.09 fold enrichment (6-mer frequency, TF over GST control) with ETS2; 1.04 fold enrichment (6-mer frequency, TF over GST control) with ETV7.

The values are drawn from article PMC7862700, “An all-to-all approach to the identification of sequence-specific readers for epigenetic DNA modifications on cytosine”.
